The whole screen tested about 4,300 compounds, of which about 3,000 (70%) were called active.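 How the source made its calls: active means inhibition above a per-plate cutoff, the mean inhibition of sample wells plus 3 SD (cut at about 35% in these data); inactive means the rest.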 So high a share suggests a set chosen from earlier hits. A selection follows.

The nature of the test: small molecules binding CAG repeat RNA – biochemical, fluorescence, confirmation (AID 652065).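 Further: loss of TO-PRO-1 fluorescence as compound displaces dye from 1x1 AA loop RNA; 0% = DMSO only wells and 100% = 100 µM mitoxantrone.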 The settings on record: r(CAG) RNA repeat, TO-PRO-1 dye displacement fluorescence; at 3 µM; hits give high values.
Take `Cc1ccc(CNC(=O)C2CCN(S(=O)(=O)c3ccc4nc5c(c(C(=O)O)c4c3)CC(C)CC5)CC2)cc1` (stereo not drawn): the inhibition was 36.4% (active). With `O=C1Oc2ccccc2C(=O)/C1=C/c1ccccc1O` the figure was 39% (active); with `COc1ccc(-c2nc3ccc(Br)cn3c2Cc2ccc(C)cc2)cc1OC`, 9.11% (inactive); with `CC(=O)N(c1ccc2oc(=O)sc2c1)S(=O)(=O)c1ccc(C)cc1`, 5.58% (inactive). With `CC(C)=CCCC1(C)C=Cc2c(ccc3c2[nH]c2cc(O)c(C)cc23)O1` (stereo not drawn) the figure was 30.6% (inactive); with `CCc1nnc(NS(=O)(=O)c2ccc(NC(=S)NC(=O)c3cccs3)cc2)s1`, 46.7% (active). Then `O=C(O)c1ccccc1/C=N/Nc1ccc(S(=O)(=O)Nc2ccc(Cl)cc2)cc1[N+](=O)[O-]`, with 63.4% (active); and `COC(=O)c1c(NC(=O)C2CC(C)=C(C)CC2C(=O)O)sc2c1CCCCC2` (stereo not drawn), with 66.4% (active); and `Cc1ccccc1OCC(=O)Nc1nnc(S(=O)(=O)N2CCCC2)s1`, with 33.1% (inactive). `C=CCn1c(=S)[nH]c2scc(-c3ccco3)c2c1=O`: the inhibition was 27.3% (inactive). With `C=CCNc1nc(N)c(C(=C(C#N)C#N)c2ccccc2)s1` the figure was 15.9% (inactive); with `Cc1oc2c(F)c(F)c(F)c(F)c2c1S(=O)(=O)Nc1cccc(C(F)(F)F)c1`, 44.5% (active). Then `COc1ccc(OCC(=O)Nc2nnc(-c3ccco3)s2)cc1`, with 12.6% (inactive); and `Cc1ccc2nc(N3C(=O)C(O)=C(C(=O)c4ccco4)C3c3cccc(O)c3)sc2c1` (stereo not drawn), with 73.8% (active); and `CN1CCN(S(=O)(=O)c2cccc(C(=O)Nc3sccc3C#N)c2)CC1`, with 24.8% (inactive). Then `CC(=O)Nc1ccc(S(=O)(=O)N(CCc2ccccc2)CC(=O)N/N=C/c2ccc(C(=O)O)cc2)cc1`, with 28.1% (inactive). In the case of `Cc1ccc(CSc2nc(-c3ccccc3)c(C#N)c(=O)[nH]2)cc1`, the inhibition is 66.6% (active).

Regarding `COc1ccc(S(=O)(=O)NCCc2c[nH]c3ccccc23)cc1OC`, the inhibition was 0.91% (inactive).

Consider `Cc1cc(NS(=O)(=O)c2ccc(NC(=O)CSc3nnc(SCc4ccc(F)cc4)s3)cc2)nc(C)n1`, for which the inhibition is 45% (active). With `Cc1ccc(Nc2nc(CSc3nnnn3-c3ccccc3)cc(=O)[nH]2)cc1` the figure was 50.7% (active); with `Nc1[nH]c(=S)nc2nc(-c3ccccc3)c(-c3ccccc3)nc12`, 15.6% (inactive); with `CCOc1ccc(C(=O)Nc2ccc(S(=O)(=O)Nc3cc(C)on3)cc2)cc1`, 23.1% (inactive). Then `Cc1ccc(C)c(Cn2nnc3c(=O)[nH]c(C(=O)Nc4ccc(F)cc4)nc32)c1`, with 43.2% (active). With `O=C(Nc1ccc(S(=O)(=O)Nc2nccs2)cc1)c1cc(-c2ccncc2)nc2ccccc12` the figure was 65.2% (active); with `COc1ccc(Br)cc1/C=N/Nc1ccc(S(=O)(=O)Nc2ccccc2C(=O)O)cc1[N+](=O)[O-]`, 93.4% (active); with `O=C(COc1ccc([N+](=O)[O-])cc1)Nc1cccc(C(=O)Nc2ccccc2C(=O)O)c1`, 62.4% (active).

As to `COc1ccc(NS(=O)(=O)c2cc(C(=O)Nc3ccccc3C(=O)O)ccc2C)cc1`, the inhibition was 52% (active). Then `O=C(COC(=O)c1ccc(NS(=O)(=O)c2cccs2)cc1O)Nc1ccc(F)cc1`, with 23.1% (inactive); and `COc1ccc(NS(=O)(=O)c2cc(NC(=O)CC(=O)c3ccc([N+](=O)[O-])cc3)ccc2C)cc1`, with 44.4% (active); and `O=C(Nc1nc(-c2ccco2)c(-c2ccco2)s1)c1ccco1`, with 34.7% (active). With `O=C(NC(=S)Nc1ccccc1C(=O)O)c1ccc(-c2ccc(Br)cc2)o1` the figure was 82.7% (active); with `Cc1ccc(Sc2cc(C(=O)c3ccccc3C(=O)O)ccc2[N+](=O)[O-])cc1`, 68.5% (active). Consider `Cc1cc(OC(C)C(=O)Nc2ccc(S(=O)(=O)Nc3onc(C)c3C)cc2)cc(C)c1Cl` (stereo not drawn), for which the inhibition is 62.4% (active). `O=C(Cc1ccccc1)Nc1ccc(C(=O)Nc2ccccc2C(=O)O)cc1`: the inhibition is 50.5% (active). In the case of `COc1ccccc1C1C(C#N)=C(N)Oc2c1c(-c1ccccc1)nn2-c1ccccc1` (stereo not drawn), the inhibition is 30% (inactive). Then `COc1cc(C(=O)Nn2c(O)c(C3=c4ccccc4=NC3=O)sc2=S)ccc1O`, with 14.6% (inactive); and `COC(=O)c1sc(-c2ccc(C(C)(C)C)cc2)cc1NC(=O)/C=C/C(=O)O`, with 80% (active). Then `Cc1ccc(NC(=O)CC2S/C(=N/N=C3\CCCc4ccccc43)NC2=O)cc1` (stereo not drawn), with 54.7% (active); and `Cc1ccc(S(=O)(=O)Nc2nc3ccccc3s2)cc1[N+](=O)[O-]`, with 29.7% (inactive). For `N#Cc1ccccc1CN1C(=O)S/C(=C/c2cccn2-c2cccc(C(=O)O)c2)C1=O`, the inhibition was 63.3% (active). Then `Cc1ccc([C@@H]2CC=C(C(=O)O)[C@H](c3cccc(Cl)c3)N2S(=O)(=O)c2ccc(C)cc2)cc1`, with 80.4% (active); and `COc1ccc(C(=O)/C=C/c2ccc(-c3ccccc3)cc2)cc1CSCC(=O)O`, with 85.1% (active). Then `CCn1c(SCC(=O)Nc2ccc(S(=O)(=O)Nc3onc(C)c3C)cc2)nnc1-c1ccccc1`, with 22% (inactive). As to `COc1ccc(-c2cc(=O)oc3cc(OCC(=O)N[C@@H](Cc4c[nH]c5ccccc45)C(=O)O)ccc23)cc1`, the inhibition was 65.3% (active). With `CO/N=C(\C(=O)N[C@@H]1C(=O)N2C(C(=O)O)=C(COC(C)=O)CS[C@H]12)c1csc(N)n1` (stereo in doubt) the figure was 48.1% (active); with `O=C(O)CCn1cc(/C=C/C(=O)c2ccc(Cl)cc2)c(-c2cccc(Br)c2)n1`, 86.2% (active). With `O=C(N/N=C/c1cc(Cl)cc([N+](=O)[O-])c1O)C(O)(c1ccccc1)c1ccccc1` the figure was 52.6% (active). With `O=C1c2cccc3cccc(c23)C(=O)N1CCCCCc1n[nH]c(=S)o1` the figure was 26.9% (inactive); with `O=C(Nc1ccc2c(c1)CCC2)c1cccc(S(=O)(=O)Nc2ccccc2Cl)c1`, 40% (active); with `Cc1ccc(NC(=O)CSc2sc3c(O)cc(=O)[nH]c3c2C#N)cc1C`, 27.9% (inactive). In the case of `COc1cc(C2CC(=O)N3CN(Cc4ccccc4)CSC3=C2C#N)ccc1OCc1ccccc1` (stereo not drawn), the inhibition was 25.8% (inactive). `CCOC(=O)C1Nc2ccc(C(F)(F)F)cc2C2C=CCC12` (stereo not drawn): the inhibition was 18.9% (inactive). With `O=C(c1cccnc1)N(c1cc2sc(=O)oc2c2ccccc12)S(=O)(=O)c1ccccc1` the figure was 57.6% (active); with `NS(=O)(=O)c1ccc(NC2=CC(c3ccc(F)cc3)N(c3ccc(S(N)(=O)=O)cc3)C2=O)cc1` (stereo not drawn), 12.6% (inactive); with `O=C1/C(=C/c2ccc(F)cc2)SC(=S)N1NS(=O)(=O)c1ccccc1`, 53.6% (active). Then `O=c1cc(CN2CCN(S(=O)(=O)/C=C/c3ccccc3)CC2)c2ccc(O)cc2o1`, with 22.5% (inactive). Then `COc1cc(NC(=O)c2ccccc2NS(=O)(=O)c2ccc(Cl)s2)cc(OC)c1`, with 82% (active); and `Nc1cccc(-c2cc(-c3ccccc3)nc(-c3cccc(N)c3)n2)c1`, with 21.8% (inactive); and `Cc1ccc(C(=O)Oc2coc(CSc3nnc(NC(=O)c4cccs4)s3)cc2=O)cc1C`, with 60.6% (active). Regarding `Cc1cc(C)c2nc(-c3cccnc3)cc(C(=O)Nc3ccc(S(=O)(=O)Nc4onc(C)c4C)cc3)c2c1`, the inhibition was 83.2% (active). As to `CC(C)(C)C1C/C(=C/c2ccco2)C(=O)/C(=C/c2ccco2)C1` (stereo not drawn), the inhibition was 44.2% (active).

On to `CCCCC[C@@H]1C=C(C(=O)O)[C@H](c2ccc(C#N)cc2)N1S(=O)(=O)c1ccc(C)cc1`, for which the inhibition is 55.7% (active). For `COc1cccc(-c2coc3cc4oc(=O)c(CC(=O)O)c(C)c4cc23)c1`, the inhibition was 42.7% (active). With `NC(c1csc(NC(=O)Nc2cccc(C(F)(F)F)c2)n1)C1CCCCC1` (stereo not drawn) the figure was 24.4% (inactive); with `Cc1ccc(-c2csc(C(C#N)=C(O)CN3CCN(C(=O)c4ccco4)CC3)n2)cc1`, 60.2% (active). Regarding `COc1cc2ccccc2cc1C(=O)Nc1ccc(S(=O)(=O)Nc2cc(C)on2)cc1`, the inhibition is 58.8% (active).

Regarding `O=S(=O)(Nc1ccc(O)c2ccccc12)c1ccc(OC(F)(F)F)cc1`, the inhibition is 52.9% (active).

`C=C1c2c(Cl)ccc(O)c2C(O)=C2C(=O)[C@]3(O)C(O)=C(C(N)=O)C(=O)[C@@H](N(C)C)[C@@H]3[C@@H](O)C12` (stereo partly drawn): the inhibition is 70.9% (active).

As for `Cc1ccc(-n2c(SCC(=O)Nc3ccc(S(=O)(=O)Nc4nccs4)cc3)nnc2-c2cccnc2)cc1`, the inhibition was 58.8% (active). `O=C(N/N=C/c1cccnc1)c1cc2ccccc2cc1O`: the inhibition was 9.03% (inactive). Then `O=[N+]([O-])c1cc(Cl)cc(/C=N/NC(=S)Nc2cc(S(=O)(=O)N3CCOCC3)ccc2Cl)c1O`, with 95.4% (active); and `Clc1ccccc1CSc1nnc(-c2ccco2)c(-c2ccco2)n1`, with 59.9% (active); and `CCOC(=O)c1csc(NC(=O)Nc2cccc(OC)c2)n1`, with 29.9% (inactive). For the molecule `COC(=O)c1sccc1NC(=O)CSc1ccccc1NS(=O)(=O)c1cc(Cl)ccc1Cl`, the inhibition was 73% (active). With `Cn1c2ccccc2c2cc(/C=C(\NC(=O)c3ccccc3)C(=O)NCC(=O)O)ccc21`, the inhibition is 39.8% (active). Turning to `Fc1cccc(Cc2c(-c3cccc(Cl)c3)nc3ccc(Br)cn23)c1`, the inhibition is 40.3% (active). Then `COCCNC(=O)Nc1ccc2nc(-c3ccco3)c(-c3ccco3)nc2c1`, with 61.6% (active); and `CCOC(=O)c1cc2cc(-c3c(C(=O)OCC)oc4cc(O)cc(O)c4c3=O)ccc2o1`, with 40.4% (active); and `C[C@H]([C@@H](O)[C@@H](O)[C@@H](C)C(C)(C)C)[C@H]1CC[C@H]2C3CC[C@H]4C[C@H](OS(=O)(=O)O)[C@@H](OS(=O)(=O)O)C[C@]4(C)[C@H]3CC[C@]12C` (stereo partly drawn), with 87.8% (active). Then `Oc1c(Cl)cc(Cl)c(Cl)c1Cc1c(O)c(Cl)cc(Cl)c1Cl`, with 91.4% (active). Then `COc1ccc(C(N)c2csc(NC(=O)Nc3cccc(C(F)(F)F)c3)n2)cc1` (stereo not drawn), with 25.6% (inactive); and `O=C(Nc1cccc(Cl)c1)Nc1ccccc1NS(=O)(=O)c1cccs1`, with 34.4% (inactive).

In the case of `O=[N+]([O-])c1cc(Br)c(O)c(/C=N/Nc2nc3ccccc3s2)c1`, the inhibition is 94.7% (active).
